Compound activity as filed in PubChem BioAssay.
MEKK2mut PB1 HTS: signal of MEK5 binding to mutant human MEKK2 PB1 domain; bead flow cytometry, Alexa488-MEK5 binding to MEKK2 mutant; AID 1530; actives 0.35% (n = 290,000); percent response, % at 10 µM; in the data active means percent response above about 24%, passing the limit was not always enough
MEKK2 WT-MEK5: raises or lowers MEK5 binding to wildtype human MEKK2 PB1 domain; Q9Y2U5; bead flow cytometry, Alexa488-MEK5 binding to MEKK2 WT; actives lie on both sides; binding response (% of control), % at 10 µM; actives 1.1% (n = 290,000); AID 1531; in the data active means binding response below about 67% or above about 130%
MEKK3 PB1 HTS: raises or lowers MEK5 binding to the human MEKK3 PB1 domain; AID 1529; bead-based flow cytometry, Alexa488-MEK5 binding to MEKK3; actives lie on both sides; 0 = blocked by unlabeled MEK5, 100 = vehicle; actives 1.4% (n = 290,000); Q99759; binding response (% of control), % at 10 µM;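 active means binding response more than 3 SD above or below the average of its plate-row segment, actives on both sides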;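 further: Alexa488 bead fluorescence after subtracting the streptavidin-only scavenger bead signal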
GRK2 aptamer HTS: blocks RNA aptamer binding to human GRK2. bead flow cytometry, FAM-aptamer displacement from GRK2. AID 488847. P25098. actives 0.59% (n = 330,000). inhibition of aptamer binding, % at 10 µM;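 active means inhibition of aptamer binding above 40%, roughly 3 SD of noise, on plates passing a quality check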;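 further: median bead fluorescence of bound FAM aptamer so fluorescent compounds give negative values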
Target sequence (P25098 whole entry, looked up): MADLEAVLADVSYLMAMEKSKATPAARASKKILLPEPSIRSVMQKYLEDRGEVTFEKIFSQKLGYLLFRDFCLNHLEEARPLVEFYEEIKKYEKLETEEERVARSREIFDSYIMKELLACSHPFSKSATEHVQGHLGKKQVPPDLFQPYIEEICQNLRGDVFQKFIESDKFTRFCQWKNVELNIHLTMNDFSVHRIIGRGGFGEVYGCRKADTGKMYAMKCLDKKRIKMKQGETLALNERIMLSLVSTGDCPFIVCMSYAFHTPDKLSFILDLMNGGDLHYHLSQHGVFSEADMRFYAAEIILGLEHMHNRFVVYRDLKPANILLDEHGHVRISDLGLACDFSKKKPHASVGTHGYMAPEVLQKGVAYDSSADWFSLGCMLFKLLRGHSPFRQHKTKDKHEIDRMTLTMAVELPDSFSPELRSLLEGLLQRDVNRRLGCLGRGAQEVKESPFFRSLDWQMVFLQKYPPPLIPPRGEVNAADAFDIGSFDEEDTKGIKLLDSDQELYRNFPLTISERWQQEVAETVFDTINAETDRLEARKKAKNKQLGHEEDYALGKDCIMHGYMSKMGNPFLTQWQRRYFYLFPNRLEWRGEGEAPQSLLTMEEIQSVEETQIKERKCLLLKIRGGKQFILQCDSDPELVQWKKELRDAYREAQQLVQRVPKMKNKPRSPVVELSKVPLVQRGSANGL
MEKK2wt confirm: raises or lowers MEK5 binding to wildtype human MEKK2, retest | AID 1892 | shares compounds with MEKK3 PB1 HTS | bead flow cytometry, Alexa488-MEK5 binding to MEKK2 WT; actives lie on both sides | actives 2.4% (n = 5,900) | binding response (% of control), % at 10 µM; in the data active means binding response below about 16% or above about 210%; inactive means in between
MEKK2mut confirm: signal of MEK5 binding to mutant human MEKK2, retest; shares compounds with MEKK3 PB1 HTS; actives 2% (n = 5,900); percent response, % at 10 µM; bead flow cytometry, Alexa488-MEK5 binding to MEKK2 mutant; in the data active means percent response mostly above about 71%, no sharp cut-off; inactive means mostly below about 38%;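 further: higher means compound restores mutant binding toward wildtype level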
MEKK3 confirm: confirmation of inhibitors of MEK5 binding to human MEKK3; shares compounds with MEKK3 PB1 HTS; bead flow cytometry, Alexa488-MEK5 binding to MEKK3; active compounds read low; binding response (% of control), % at 10 µM; actives 1.8% (n = 5,900); AID 1894;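 active means binding response below 72% of control, or above a set upper limit, though filed actives all read lower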;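 further: 100% = DMSO only wells and 0% = binding blocked by excess unlabeled MEK5; lower values mean stronger disruption of MEK5 binding to MEKK3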
The depositor's hits bear a star; x = no result given; [ ] = dose if it differs, or a comment. Compounds with a hit are over-represented: about 2.5% of the library has one in this group of screens.

SMILES	MEKK2mut PB1 HTS	MEKK2 WT-MEK5	MEKK3 PB1 HTS	GRK2 aptamer HTS	MEKK2wt confirm	MEKK2mut confirm	MEKK3 confirm
CC(=O)Nc1ccc(S(=O)(=O)N2CCN(c3nc(NC4CCCC4)c4ccccc4n3)CC2)cc1	18.0	163.0*	101.0	10.0	156.0	29.0	105.0
COc1ccc(C(C(N)=O)c2ncc(C(F)(F)F)cc2Cl)cc1 (stereo not drawn)	7.0	131.0	150.0*	0.0	106.0	4.0	105.0
O=C(COC(=O)COc1ccc(Br)cc1)NC1CCCC1	x	x	x	0.0	x	x	x
CN1CC(=O)N/C1=N\C(=O)Nc1ccc(O)cc1	3.0	96.0	96.0	0.0	x	x	x
CCOC(=O)c1ccc(NC(=O)C2(c3ccc(Cl)cc3)CCCC2)cc1	-1.0	106.0	101.0	0.0	x	x	x
OCCNc1nc(Nc2ccc(Br)cc2)nc2ccccc12	28.0	146.0*	108.0	0.0	132.0	36.0	104.0
CC(C)Oc1c(N2CCOCC2)c(=O)c1=O	4.0	107.0	103.0	0.0	x	x	x
CCOC(=O)N1CCN(C(=O)C2CCN(C(=O)c3cc(OC)cc(OC)c3)CC2)CC1	1.0	103.0	142.0*	0.0	108.0	4.0	101.0
Clc1ccc(-c2csc(N/N=C/c3ccc4c(c3)OCO4)n2)cc1	1.0	107.0	136.0*	1.0	100.0	-4.0	102.0
COc1cc(/C=C2\SC(=S)N(CC(=O)Nc3ccc(O)cc3)C2=O)cc(OC)c1OC	90.0*	51.0	67.0*[inhibitor]	x	87.0	-12.0	97.0
COc1ccccc1-c1nnc(SCC(=O)Nc2ccc(N3CCOCC3)cc2)n1C	x	x	x	1.0	x	x	x
NC(=O)C1CCN(CC(O)COCc2ccccc2Cl)CC1 (stereo not drawn)	2.0	107.0	104.0	1.0	x	x	x
O=C(NC1CCCCC1)c1ccc(CS(=O)(=O)c2ccc(Cl)cc2)o1	0.0	98.0	95.0	0.0	x	x	x
CC1(C)Cc2ccccc2/C(=C/C(=O)N2CCCCCC2)N1	-9.0	85.0	79.0*[inhibitor]	0.0	103.0	3.0	102.0
CC1CC(C)CN(C(=O)CSc2nnc(N)s2)C1 (stereo not drawn)	-2.0	102.0	101.0	0.0	x	x	x
O=C(Nc1ccnn1C1CCN(Cc2ccc(OC(F)F)cc2)CC1)C1CCCC1	12.0	135.0*	104.0	0.0	136.0	14.0	101.0
COc1cc([C@@H]2C[C@H]3CN(c4ccccc4)C(=O)[C@]34CCCN24)cc(OC)c1OC	-1.0	95.0	97.0	0.0	x	x	x
O=C(Nc1ccccc1)c1cccc(NC(=O)c2ccco2)c1	x	x	x	2.0	x	x	x
COC(=O)Cn1c(=NC(=O)c2ccc(OC)c(OC)c2)sc2cc(OC)ccc21	-2.0	101.0	106.0	0.0	x	x	x
Cc1ccc(-n2cc(CNCC3CC(=O)N(C4CC4)C3)c(-c3cccc(C)c3)n2)cc1 (stereo not drawn)	29.0	143.0*	105.0	0.0	126.0	12.0	100.0
CCN1CCc2c(sc(NC(=O)c3ccc(S(=O)(=O)N(CC)c4ccccc4)cc3)c2C(N)=O)C1	4.0	97.0	100.0	0.0	x	x	x
O=S(=O)(NCCOc1ccc(F)cc1)c1ccc2c(c1)OCCO2	-18.0	2.0*[inhibitor]	2.0*[inhibitor]	0.0	107.0	1.0	107.0
Cc1nc2cc(C(=O)NCc3ccc4c(c3)OCO4)ccc2n1-c1ccc(Br)cc1	-2.0	92.0	65.0*[inhibitor]	3.0	98.0	3.0	96.0
O=C(Nc1ccc(-c2nc3ccccc3[nH]2)cc1)c1ccc2c(c1)OCO2	-5.0	83.0	81.0*[inhibitor]	0.0	84.0	-13.0	85.0
CNC(=O)c1c(NC(=O)C2=COCCO2)sc(C)c1C	x	x	x	0.0	x	x	x
SMILES	MEKK2mut PB1 HTS	MEKK2 WT-MEK5	MEKK3 PB1 HTS	GRK2 aptamer HTS	MEKK2wt confirm	MEKK2mut confirm	MEKK3 confirm
CC(C)[C@@H](CO)N(C)S(=O)(=O)c1ccccc1Br	x	x	x	0.0	x	x	x
O=C(N/N=C/c1ccccc1F)NC1CCCCC1	1.0	105.0	140.0*	3.0	69.0	-17.0	68.0*
CO/N=C(\c1nonc1N)N1CCN(c2ccc([N+](=O)[O-])cc2Cl)CC1	-1.0	98.0	100.0	3.0	x	x	x
Cc1cccc(N2CCN(C(=O)CN3C(=O)NC(C)(C)C3=O)CC2)c1C	-19.0	97.0	89.0	3.0	x	x	x
Cc1ccccc1C1c2[nH]c3ccccc3c2C[C@H]2C(=O)N(c3ccccc3C(=O)NCCCN3CCOCC3)C(=O)N12 (stereo partly drawn)	4.0	107.0	103.0	0.0	x	x	x
CCOC(=O)CSC1=C(C#N)C(c2sccc2C)C(C(C)=O)=C(C)N1 (stereo not drawn)	-4.0	96.0	97.0	3.0	x	x	x
CC1CCC(C(C)C)C(OCC[N+](C)(C)C)C1 (stereo not drawn)	1.0	111.0	143.0*	2.0	101.0	0.0	102.0
O=C(NC1CCCCC1)C1CC(=O)N(c2ccccc2)C1 (stereo not drawn)	-4.0	95.0	100.0	0.0	x	x	x
CCCCCc1ccc(OCCOCCn2c[n+](C)c3ccccc32)c(CCCCC)c1	23.0	232.0*	79.0	x	186.0	52.0	106.0
O=C1OC(c2cccc([N+](=O)[O-])c2)C2(CCCC2)C(=O)C12CCCCC2 (stereo not drawn)	0.0	104.0	142.0*	1.0	93.0	-4.0	95.0
CCn1c(SCC(=O)N/N=C/c2ccc(O)c(OC)c2)nc2ccccc21	1.0	112.0	163.0*	1.0	97.0	0.0	96.0
COc1ccc(-c2ccnc(SCC(=O)N3CCN(c4ccccc4)CC3)n2)cc1	28.0	121.0	137.0*	1.0	105.0	2.0	104.0
COCC(COS(N)(=O)=O)Cc1ccccc1 (stereo not drawn)	4.0	139.0*	105.0	0.0	107.0	7.0	108.0
CSc1cccc(CN2CCN(Cc3ccccc3)C(CCO)C2)c1 (stereo not drawn)	-15.0	58.0	48.0*[inhibitor]	0.0	101.0	4.0	101.0
CC(C)c1c(O)nc(SCc2ccccc2)[nH]c1=O	5.0	105.0	108.0	3.0	x	x	x
CCOC(=O)C(=O)Nc1nc(-c2ccccc2)c(-c2ccccc2)o1	-1.0	100.0	101.0	2.0	x	x	x
CN(CCO)C(=O)c1cccc2c1-c1ccccc1C2=O	-11.0	90.0	81.0*[inhibitor]	0.0	101.0	-1.0	101.0
O=C(NCc1ccncc1)C(=O)N/N=C/c1cccnc1	2.0	97.0	104.0	1.0	x	x	x
Nc1nc(-c2cccc(NS(=O)(=O)c3ccccc3)c2)cs1	-12.0	85.0	82.0*[inhibitor]	0.0	96.0	-7.0	99.0
CCn1c(SCC(=O)N/N=C/c2cccs2)nc2ccccc21	1.0	104.0	144.0*	0.0	100.0	-3.0	103.0
Nc1nncn1C(=O)CCCN1C(=O)c2ccccc2C1=O	5.0	121.0	122.0*	0.0	107.0	5.0	101.0
CCC(C)NC(=O)C1CCN(S(=O)(=O)N2CCOCC2)CC1 (stereo not drawn)	-3.0	94.0	98.0	1.0	x	x	x
N#C/C(=C/c1ccc(-c2ccccc2)o1)c1nc(-c2cccs2)cs1	117.0*	x	98.0	4.0	x	x	x
CC(=O)C1=C(O)C(=O)N(c2ccccn2)C1c1ccccc1[N+](=O)[O-] (stereo not drawn)	5.0	102.0	100.0	8.0	x	x	x
